Data as given in PubChem BioAssay AID1347416 (National Center for Advancing Translational Sciences (NCATS), 2020).
Out of some 4,100 compounds screened, about 1,600 (39%) were called active. Inconclusive results (about 25%) are left out. The call rests on the fitted dose curve; in most records, active means well fitted inhibition curve with a large enough effect; inconclusive means small, poorly fitted or top-dose-only effect; inactive means no such curve, though single readings can be large or run the other way. Some of the results follow.

Assay: qHTS Validation assay for Inhibitors of Plasmodium falciparum Dd2 growth in vitro; further: nearly all actives have a fitted effect of over 70% in size
Details: P. falciparum Dd2 in RBCs, SYBR Green growth, 72 h; series mostly up to 28.7 µM
Method in brief: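 P. falciparum Dd2-infected red blood cells (2.5% hematocrit, 0.3% parasitemia) grown 72 h at 37 °C under 5% O2 with compounds in a titration, 29 uM to 0.5 nM final. Growth read as SYBR Green-1 fluorescence after ~16 h lysis; artesunate 300 nM as positive control.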
Potency means the concentration at half of the fitted maximal effect.

Potency, inactive:
O=C1NCCCCCCN(C(=O)C2CCC2)[C@H]2C[C@H](c3nc(-c4cccnc4)no3)C[C@@H]12
CCOc1ccc(CC(=O)N[C@@H]2CN(c3ncccn3)C[C@H]2CN(C)C)cc1
CCOc1ccccc1C(=O)N1CCN(C2CCN(C)C2=O)CC1 (centres undefined)
COc1ccc(OC)c(S(=O)(=O)NCCc2sc(C)nc2C)c1
Cc1cc(C)cc(N2CCN(c3cc(C4CC(O)C4)nc(C)n3)CC2=O)c1 (centres undefined)
CCOc1ccccc1C(=O)N1CCN(c2cc(-c3ccc(OC)cc3)[nH]n2)CC1
O=C(CC1CCN(C(=O)c2cccs2)C1)NCc1ccccc1 (centres undefined)
COc1cccc(CNC(=O)CSc2n[nH]c(-c3ccccc3Cl)n2)c1OC
O=C(OCc1ccccc1)N1CCC2(CC1)C(=NC1CCCCC1)NC(=O)N2c1cccnc1
O=C(O)COc1ccc(-c2nccc(-c3cccs3)n2)cc1
Nc1nc(C2CC(NC(=O)c3csc4c3CCCC4)C2)cc(=O)[nH]1 (centres undefined)
CCc1noc(-c2cn(C3CCN(C(=O)Cc4cccc(OC)c4)CC3)nn2)n1
CCOc1ccccc1Nc1nc2ccccc2nc1NS(=O)(=O)c1ccc(Cl)cc1
CCOc1ccc(-c2cn3c(n2)sc2cc(C(=O)NCCCc4ccccc4)ccc23)cc1
O=c1cc(-c2ccncc2)oc2c(-c3ccccc3O)nccc12
Cc1ccc(CN(C)C(=O)c2cc(COc3ccc(F)cc3Cl)on2)o1
COc1ccc(-c2cc3c(=O)n(CCNC(=O)c4ccc(OC)cc4OC)ccn3n2)cc1
CCOC(=O)Cc1csc(NC(=S)NC(=O)c2ccc(C)cc2)n1
Cc1ccc(C(=O)N2[C@@H]3CC[C@H]2CC(NC(=O)c2ccncc2)C3)cc1F (some centres undefined)
Cc1noc(C)c1-c1cc2c(cc(C)n2C)c(NCCN(C)C)n1
O=[S+]1([O-])NCC2(CCN(CC3CC3)CC2)Nc2ccccc21
CN1c2cc(C(=O)Nc3ccc(F)cc3)ccc2C(=O)N2CCCCC21 (centres undefined)
Cc1cn2nc(-c3nc(C4CCCN(C(=O)c5cccs5)C4)no3)cc2c(=O)[nH]1 (centres undefined)
COC(=O)C1C2C=CC3(CN(Cc4cccs4)C(=O)C13)O2 (centres undefined)
COc1ccccc1CNC(=O)c1cc2c(s1)CCN(C(=O)c1ccc(C)cc1)C2
CCCc1nc2nc(C)c(NS(=O)(=O)c3ccc(F)cc3)c(=O)n2[nH]1
O=C(c1cccc2[nH]ccc12)N1CCCC(n2cc(-c3nc(C4CC4)no3)nn2)C1 (centres undefined)
COc1ccc(S(=O)(=O)N2CCc3cc(OC)c(OC)cc3C2)cc1
Cc1cccc(Cn2nnc(C(=O)Nc3cc(C)ccc3C)c2N)c1
NNC(=O)CN1C(=O)Nc2ccc(Br)cc2C1c1ccccc1 (centres undefined)
Cc1ccc(-n2cc(-c3ccccc3)nc2S(=O)(=O)CC(=O)Nc2ccc(F)cc2)cc1
CC(C)c1noc(-c2cccn3c(CNC(=O)c4cc(F)ccc4Cl)nnc23)n1
CC(C)c1ccc(CN2CCc3ncc(C(=O)NCCN4CCNC4=O)n3CC2)cc1
O=C(O)/C=C/c1cccc(NC(=O)c2ccc(Cl)cc2)c1
COc1cc(OC)cc(C(=O)Oc2c(CN3CCOCC3)cc(Cl)c3cccnc23)c1
COc1ccc(Nc2cc(C)nc3ncnn23)cc1Cl
O=C(Nc1ccncc1)c1ccc(Cl)c(Cl)c1
COc1ccc(N2C(N)=NC(N)=NC23CCCC3)cc1
COc1ccc(C(=O)N2CCC[C@H]2c2nc(-c3ccccc3Cl)no2)cc1OC
CCOC(=O)CC(=O)CSc1ccc2nnc(-c3ccccc3)n2n1
S=C(NCc1ccccc1)Nc1ccncc1
CC(C)CN1CCN(C(=O)CCC[C@@H]2[C@H]3CCCN4CCC[C@@H](CN2Cc2cccnc2)[C@@H]34)CC1
Cc1nccn1CC(=O)N1C[C@@H](COCC2CC2)[C@H](c2ccncc2)C1
CC(C)c1noc(-c2cccn3c(CNC(=O)c4nccc5ccccc45)nnc23)n1
CN(C)CC1(O)CCC2(CCN(C(=O)c3nccc4ccccc34)CC2)CC1
CC(C)(C(=O)N1CCN(Cc2ccccc2)CC(O)C1)c1ccccc1 (centres undefined)

Potency, active:
CCOC(=O)c1ccc2c(c1)N(CC(=O)N(C)c1ccccc1)C(=O)c1ccccc1S2 10.6 µM
CCN(CC)CCN1C(=O)c2ccccc2NC1c1ccc(N(C)C)cc1 (centres undefined) 4.22 µM
CCCCCCSc1ccc([C@@H]2[C@H]3C(=O)N(CC)C(=O)[C@H]3[C@]3(C(=O)OC)CCCCN23)cc1OC 15 µM
c1ccc2cc3c(NCCN4CCOCC4)ccnc3cc2c1 1.68 µM
CCOc1ccc2[nH]c3c(NCCN(C)C)ncnc3c2c1 16.8 µM
CC(CCc1ccccc1)NCC(O)c1cccc([N+](=O)[O-])c1 (centres undefined) 0.473 µM
CCN1CCC(Nc2ccnc3cc(Cl)ccc23)CC1 0.188 µM
CC(=O)Nc1cc(-c2ccccc2)ccc1O 4.73 µM
COc1ccc(CCNC(=O)CC(c2ccccc2OC)c2c[nH]c3ccccc23)cc1OC (centres undefined) 13.3 µM
Cc1c(O)c(CN(C)C)cc2c1oc(=O)c1ccccc12 4.22 µM
Cc1ccc(OCc2nc(C3CCN(C(=O)c4c5c(nc6ccccc46)CCCC5)CC3)no2)cc1 9.44 µM
Oc1cc2c(cc1CN1CCN(c3cccc(C(F)(F)F)c3)CC1)CCC2 0.944 µM
Cc1ccc(Sc2ccc(NC(=O)CCl)cc2)cc1C 9.44 µM
Cc1cccc(CN2CCCC(O)(CNCc3ncccc3C)C2=O)c1 (centres undefined) 16.8 µM
O=C(N/N=C/c1ccc(OCc2ccccc2)cc1)c1ccco1 13.3 µM
Cc1ccccc1NC(=O)c1cc2c(-c3ccccc3)nn(-c3ccccc3)c2s1 11.9 µM
COc1cccc(CN2CCC3(CC2)OC(=O)N(Cc2ccccc2)C3(C)c2ccccc2)c1 (centres undefined) 15 µM
Nc1nonc1-n1nnc(C(=O)N/N=C/c2ccc(Br)cc2)c1-c1ccc2c(c1)OCO2 0.422 µM
CCCOc1ccc(Oc2nc(-c3ccncc3)nc3ccccc23)cc1 4.22 µM
COc1ccc(OCCn2cc(C(=O)c3ccco3)c3ccccc32)cc1 2.11 µM
Cc1csc(Nc2ccc3c(n2)CN(Cc2ccccc2C)C(=O)CO3)n1 19.3 µM
Oc1ccccc1-c1cc(C2=CCOCC2)c2cncn2c1 9.68 µM
Oc1ccc(Cl)cc1CNCc1cccc2ccccc12 0.842 µM
CNc1cc(C)nc(-n2nc(C)cc2C)n1 8.41 µM
Cc1cc(Cl)c(S(=O)(=O)N2CCN(c3ccccn3)CC2)cc1OCC(=O)NC1CCCCC1 0.668 µM
Clc1ccc2c(N/N=C/c3cccc(Br)c3)ccnc2c1 10.6 µM
CCOc1ccccc1NC(=O)C1CCN(S(=O)(=O)c2c(C)noc2/C=C/c2ccco2)CC1 15 µM
COCCN1C(=O)c2ccccc2C(C(=O)Nc2nc3ccccc3[nH]2)C12CCCC2 (centres undefined) 4.22 µM
CCn1ncc(CN2CCCC23CCN(c2cc(C)nc4ccccc24)CC3)c1C 5.31 µM
Cc1ccc2c(n1)N(C)[C@H](CO)CCN(Cc1ccc(C(F)(F)F)cc1)C2 15.3 µM
CCOC(=O)C1CCN(Cc2cc(Cl)c3ccccc3c2O)CC1 1.88 µM
COc1cccc(/C=C/C(=O)Nc2ccc3nc(N4CCN(C)CC4)cc(C)c3c2)c1OC 5.96 µM
COc1ccc(-c2noc(-c3cccn3CC(=O)Nc3ccccc3F)n2)cc1F 4.22 µM
COc1cccc(CN2C(=O)OC3(CCN(Cc4ccc5c(c4)CCO5)CC3)C2(C)c2cccnc2)c1 (centres undefined) 4.73 µM
Cc1nn(-c2ccccc2)c(C)c1/C=N/Nc1nc2ccccc2[nH]1 1.5 µM
COc1cc(O)c(C(CCN2CCCC(C)C2)c2ccc(N(C)C)cc2)c(OC)c1 (centres undefined) 1.68 µM
CCOc1ccc(CCNC(=O)c2ccc3c(c2)N(Cc2ccccc2F)C(=O)c2ccccc2S3=O)cc1OCC (centres undefined) 10.6 µM
CCCCn1cc(C(=O)c2cc(Br)ccc2O)cc(C#N)c1=O 13.3 µM
O=c1[nH]c(N2CCOCC2)nc2c1CCN(Cc1ccc(Cl)cc1F)CC2 3.35 µM
Cc1ccc(C2=CC(c3ccc(Cl)cc3)n3nc(-c4ccc(C)cc4)nc3N2)cc1 (centres undefined) 1.68 µM
CCCC(=O)NC(c1ccc(C(C)C)cc1)c1ccc2cccnc2c1O (centres undefined) 13.3 µM
C1CCC(CNc2c3c(nc4nnnn24)CCCC3)CC1 13.3 µM
c1ccc(Oc2nc(-c3ccccn3)nc3ccccc23)cc1 7.5 µM
Cc1ccc(-n2ncc(C(=O)N3CCN(c4cc(Cl)ccc4C)CC3)c2C2CCN(C(=O)OC(C)(C)C)CC2)cc1 8.41 µM
CSc1cccc(Nc2nc3c(S(=O)(=O)c4ccccc4)nnn3c3ccc(Cl)cc23)c1 1.88 µM
CN1CCC(NCCC(c2ccc(F)cc2)c2ccc(Cl)cc2)CC1 (centres undefined) 4.22 µM
O=S(=O)(c1ccccc1)c1nnn2c1nc(NC1CCN(Cc3ccccc3)CC1)c1cc(Cl)ccc12 2.99 µM
NC(=O)C1CCN(CC(=O)Nc2cccc(C(=O)Nc3cccc(C(F)(F)F)c3)c2)CC1 6.68 µM
